Out of some 24,000 compounds screened, about 40 (0.2%) were called active. This is one part of a sample in which actives are shown more often than they occur. Unmarked numbers belong to inactive results.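 Rule for the calls: active = inhibition of disassembly above about 33% (limit read from the data); inconclusive = likely self-fluorescent, control bead median signal at least 40; inactive = the rest.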
test system: 26S proteasome (yeast, GFP-tagged, ATP-dependent disassembly); experiment: inhibitors of ATP-driven 26S proteasome dissociation, primary screen, biochemical, bead-based flow cytometry, GFP-tagged proteasome (AID 751); conditions: anti-FLAG beads, hits give high values, concentration not given here;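 note: plate controls were ATP control with full disassembly for no effect and ATP-gamma-S intact proteasomes for full effect; higher percent means more bead fluorescence retained so stronger block of disassembly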

| Structure (SMILES) | inhibition of disassembly |
| --- | --- |
| COc1ccc(C2C3=C(OC(C)=O)c4ccccc4C3=Nc3c2c(=O)n(C)c(=O)n3C)cc1 (stereo unspecified) | -0.28% |
| COc1ccc(-c2c(C)nn3c(N4CCC(C(=O)N5CCCCC5)CC4)cc(C)nc23)cc1OC | -1.42% |
| C=CCOc1ccc(C2/C(=C(\O)c3c(C)[nH]c(C(=O)OC)c3C)C(=O)C(=O)N2CCN(C)C)cc1 (stereo unspecified) | -2.37% |
| CN(C)S(=O)(=O)c1cccc(C(=O)Nc2cccnc2)c1 | 0.3% |
| CCOC(=O)N1CCC(NC(=O)CN2C(=O)COc3ccc(C(C)(C)C)cc32)CC1 | -0.61% |
| Cc1ccccc1C(=O)NCCN=C1NS(=O)(=O)c2ccccc21 | -0.63% |
| CC(=O)Nc1cc2ccc(OC(C)=O)cc2oc1=O | 0.02% |
| Cn1c(C(=O)NCCN2CCc3ccccc3C2)cc2c(=O)[nH]c3ccccc3c21 | -0.79% |
| Cc1nnc(SCCCn2c(N3CCCCC3)nc3c2c(=O)[nH]c(=O)n3C)s1 | -3.02% |
| O=C1c2cccnc2C(=O)N1Cc1cccs1 | -1.73% |
| Cc1c(C(=O)N2CC(C)OC(C)C2)sc2nc(-c3ccccc3)cn12 (stereo unspecified) | 0.65% |
| COc1cccc(Nc2nnc(SCC(=O)N3CC(C)OC(C)C3)s2)c1 (stereo unspecified) | -3.96% |
| CCn1c(SCC(=O)Nc2nccs2)nnc1-c1ccncc1 | 1.46% |
| Cc1cccc(NC(=O)CSc2nnc(NC(=O)CN3CCOCC3)s2)c1 | 0.22% |
| CCOCCc1c(O)nc(SCC(=O)NCc2ccco2)[nH]c1=O | -2.18% |
| CNC(=O)Nc1cc(C(C)(C)C)no1 | -0.8% |
| CCOC(=O)Cn1c(=O)oc2cc(S(=O)(=O)NCC3CCCO3)ccc21 (stereo unspecified) | -1.43% |
| N#CCCn1ncc2ccccc21 | -0.94% |
| Fc1ccc2nc(N3CCCCC3)sc2c1 | 0.07% |
| CCN(c1ccc2c(c1)OCO2)S(=O)(=O)c1cc(Br)cc2c1N(C(=O)C1CC1)CC2 | 28.9% (active) |
| Cc1nc2ncnn2c(C)c1CCC(=O)N1CCN(C(=O)c2ccco2)CC1 | -0.22% |
| Nc1nonc1-c1nc2ccccc2n1CCC(=O)O | 1.19% |
| COc1ccc2c(c1)CCc1c(C(=O)N3CCCC3)noc1-2 | -0.25% |
| O=C(c1ccccc1)c1ccc2nc(N3CCCCC3)c3nncn3c2c1 | 3.43% |

| Structure (SMILES) | inhibition of disassembly |
| --- | --- |
| Cc1c2cn[nH]c(=O)c2c(C)n1Cc1ccc(F)cc1 | 2.63% |
| COc1ccc(C(=O)N(CCN2CCOCC2)CC(=O)NC2CCCC2)cc1OC | 1% |
| COc1ccc(Cn2nnc3c(=O)[nH]c(C4CCN(C(=O)c5ccccc5Cl)CC4)nc32)cc1 | -0.42% |
| CCOC(=O)CN1CC23C=CC(O2)C(C(=O)Nc2ccc(F)cc2)C3C1=O (stereo unspecified) | 0.62% |
| Cc1nc2ccc(S(=O)(=O)NC(C(=O)N3CCCCCC3)C(C)C)cc2s1 (stereo unspecified) | 0% |
| COc1ccc(NC(=O)CN2CCN(S(=O)(=O)c3ccc(F)cc3)CC2)cc1Cl | 0.32% |
| CCOC(=O)Cc1csc(NC(=O)CN(C)S(=O)(=O)c2ccc3c(c2)CCC(=O)N3)n1 | 0.365% |
| CCc1nnc(NC(=O)CCC(=O)O)s1 | -0.71% |
| CC(C)CNS(=O)(=O)c1ccc(OCC(=O)Nc2ccc3c(c2)OCO3)c(Cl)c1 | 0.65% |
| COCCNC(=S)c1ccc(OC)cc1 | -2.83% |
| CCCCOC(=O)Nc1nccs1 | 0.85% |
| CCOc1ccc(CC(=O)Nc2ccc(S(=O)(=O)Nc3cc(C)on3)cc2)cc1OCC | 1.32% |
| CCOC(=O)C1CCCN(C(=O)Cn2ncc3c(=O)oc4ccc(C)cc4c32)C1 (stereo unspecified) | -1.55% |
| O=C(c1cc(-c2ccccc2O)on1)N1CCCC1 | 3.8% |
| Fc1ccc2nc(Nc3nc4c(s3)CCCC4)sc2c1 | 96.9% (active) |
| Cc1c2cnn(-c3ccccc3)c(=O)c2c(C)n1CCCC(=O)N1CCN(C)CC1 | 0.62% |
| CCC1Oc2ccc(Cl)cc2N(CC(=O)O)C1=O (stereo unspecified) | -0.77% |
| CNC(=O)c1ccc2nc(NC(C)=O)sc2c1 | 3.41% |
| CCc1ccc(NC(=O)CSc2nc3ccccc3c(=O)n2CCN2CCOCC2)cc1 | -3.37% |
| C#CC(C)(C)NC(=O)CSc1nc2c(c(=O)n(C)c(=O)n2C)n1CCCC | 0.06% |
| COc1ccccc1CNC(=O)CCCn1c(=O)c2ccccc2n(CC(=O)NC2CCCC2)c1=O | -1.05% |
| Cc1ccc(C2CC(c3cccc(Br)c3)n3nc(N)nc3N2)cc1 (stereo unspecified) | 0.65% |
| CN1C(=O)c2ccccc2C(C(=O)NCCCN2CCCC2)C1c1c[nH]c2ccccc12 (stereo unspecified) | 1.77% |
| CC(=O)Nc1ccc(S(=O)(=O)N2CCC(N(C)CCC(C)C)CC2)cc1 | 0.37% |

| Structure (SMILES) | inhibition of disassembly |
| --- | --- |
| CCCn1c(C(O)c2ccc(OCC)cc2)nc2ccccc21 (stereo unspecified) | 0.49% |
| CCCCC(=O)Nc1cc(C)c2c(=O)oc3ccccc3c2n1 | -3.04% |
| COc1cc(C(O)c2nc3ccccc3n2C)cc(OC)c1OC (stereo unspecified) | 1.95% |
| Nc1nonc1C(=O)NCCc1ccccc1 | -0.31% |
| CCn1cc(C(=O)N2CCN(C3CCCCC3)CC2)c2cc(OC)c(OC)cc2c1=O | -1.25% |
| CCC(C(=O)Nc1ncccn1)(C(F)(F)F)C(F)(F)F | -0.33% |
| COc1ccc(CCNC(=O)c2cc(-c3ccc4c(c3)OCO4)on2)cc1OC | -0.34% |
| Cc1nonc1NC(=O)c1ccccc1Br | -2.02% |
| COc1ccc(CC(=O)Nc2c3c(nn2-c2cccc(Cl)c2)CS(=O)C3)cc1 (stereo unspecified) | -0.575% |
| CC(NC(=O)CN1CCN(Cc2ccc(Cl)cc2)C1=O)c1ccc2c(c1)OCCO2 (stereo unspecified) | 0.26% |
| CN(CC(=O)NC1CCCCC1)S(=O)(=O)c1cccc2cccnc12 | -0.29% |
| COc1ccc(N2C(=O)C3CCCN3C2c2cc(OC)c(OC)cc2OC)cc1 (stereo unspecified) | 1.25% |
| Cc1ccc(N(C(=O)CC2NC(=O)NC2=O)C2(C(=O)NC3CCCC3)CCCCC2)cc1 (stereo unspecified) | -0.11% |
| O=C(CCCN1C(=O)C2C3C=CC(C3)C2C1=O)N1CCN(c2ccccc2)CC1 (stereo unspecified) | -1.14% |
| CC(=O)NCC(=O)N(C)C(C(=O)Nc1ccc2c(c1)OCCO2)c1ccccc1 (stereo unspecified) | 2.08% |
| Cc1ccsc1C(C(=O)NC1CCCCC1)N(C(=O)Cc1cccs1)C1CC1 (stereo unspecified) | 1.54% |
| CC(=O)C1C(c2cccc(Oc3ccccc3)c2)NC(=O)NC1(O)C(F)(F)F (stereo unspecified) | 3.33% |
| CC(=O)Nc1ccc(NS(=O)(=O)c2cc(C)sc2C)cc1 | 1.22% |
| CCSc1nc2c(c(=O)[nH]1)C(c1cccnc1)C(C(=O)OC(C)C)=C(C)N2 (stereo unspecified) | 0.035% |
| Cc1ccc(NC(=O)C2CC(c3ccc(F)cc3)=NO2)cc1 (stereo unspecified) | 0.38% |
| Cc1ccc(S(=O)(=O)N(C)CC(=O)NC2CCCC2)cc1 | 1.94% |
| CCN(CC)S(=O)(=O)c1ccc(NC(=O)CN(c2cccc(F)c2)S(C)(=O)=O)cc1 | 2.21% |
| O=C(Cn1nnc(-c2ccc(CN3CCOCC3)cc2)n1)NC1CCCCC1 | 0.56% |
| O=C(CSc1nc2[nH]ncc2c(=O)n1-c1ccccc1)N1CCCc2ccccc21 | 3.12% |

| Structure (SMILES) | inhibition of disassembly |
| --- | --- |
| O=C(NCCCN1CCN(Cc2ccccc2)CC1)C1CCN(S(=O)(=O)N2CCCC2)CC1 | -1.86% |
| CCOc1ccc(C2C(C(=O)NC)=C(C)Nc3nc4ccccc4n32)cc1OC (stereo unspecified) | -0.82% |
| COC(=O)c1ccccc1NC(=O)c1cncc(Br)c1 | 1.29% |
| Cc1oc(-c2cccc(Cl)c2)[n+]([O-])c1C | -1.38% |
| O=C(NCc1cccs1)c1ccc2c(c1)ncn2C1CCCC1 | 0.01% |
| CCCNC(=O)Nc1ccccc1C(=O)Nc1ccc(OC)cc1 | 0.82% |
| COc1ccccc1-c1nc(C(F)(F)F)c(OC)o1 | -0.84% |
| COc1ccc(OC)c(N=Cc2c(O)[nH]c3ccccc23)c1 | 25.8% |
| COCCn1c(CN(Cc2ccccc2)Cc2ccccc2)nc2c1c(=O)n(C)c(=O)n2C | 0.04% |
| CCOC(=O)c1sc(=S)n2c1[nH]c(=O)c1ccc(C(=O)OC)cc12 | 0.98% |
| CCOC(=O)c1c(C)oc2ccc(OCC(=O)N(CC)CC)cc12 | 0.35% |
| CCOc1ccccc1NC(=O)C1CCC(CNc2c(N3CCOCC3)c(=O)c2=O)CC1 (stereo unspecified) | 0.11% |
| CC(C(=O)N1CCOCC1)N1c2cccc3cccc(c23)S1(=O)=O (stereo unspecified) | -0.85% |
| CCS(=O)(=O)N1CCC(C(=O)N2CCN(c3ccccc3)CC2)CC1 | 0.05% |
| Cc1cccc2c1N(CC(=O)OC(C)C)C(=O)C2=O | 1.8% |
| Cc1oc(-c2ccccc2F)nc1CS(=O)(=O)CC(=O)NCCCN(C)C1CCCCC1 | -0.8% |
| O=C(Cc1nn[nH]n1)NCCC1=CCCCC1 | 3.56% |
| CCCCN(CC)C(=O)CN(C)S(=O)(=O)c1cccc2nsnc12 | -0.83% |
| Cc1nnc(NC(=O)CCC(=O)N2CCC(C)CC2)s1 | -1.57% |
| O=C(c1ccc2c(c1)N(Cc1ccc(F)cc1)C(=O)CS2)N1CCOCC1 | 3.05% |
| CCOC(=O)CN1C(=O)C(O)(CC(=O)c2ccccn2)c2ccccc21 (stereo unspecified) | 0.68% |
| CN(C)CCCNC(=O)c1ccc2[nH]c3ccccc3c2c1 | -0.71% |
| O=C(CN1C(=O)C2C3C=CC(C3)C2C1=O)NCCc1ccccc1Cl (stereo unspecified) | -3.34% |
| CC(=O)Nc1nonc1-c1nc2ccccc2n1Cc1ccccn1 | 5.18% |
